TIM10 inh = TIM10 yeast growth inhibition; AID 463195; S. cerevisiae TIM10 strain growth, BacTiter-Glo luminescence, 24 h; inhibition, % at 10 µM; actives 1.4% (n = 330,000);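 active = inhibition of 40% or more at the single tested concentration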;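 also: wild-type TIM10 isogenic control strain grown at permissive 25 °C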
PfHsp90 set2 = growth inhibition of yeast expressing Plasmodium Hsp90. S. cerevisiae expressing PfHsp90, BacTiter-Glo ATP, 48 h; yeast lacking PDR1 and PDR3 efflux regulators. inhibition, % at 9.4 µM. actives 0.32% (n = 310,000). AID 504621;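 active = every replicate shows inhibition above about 80%, whatever the replicate mean, limit read from the data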;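 also: 0% = DMSO neutral controls and 100% = 20 µM radicicol positive controls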
SKKanGAS inh = inhibitors of SKKanGAS S. pyogenes growth in kanamycin (SK-promoter or general growth effect). BacTiter-Glo, 6 h. inhibition, % at 7.5 µM. actives 1.3% (n = 300,000). AID 1662;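 active = mean replicate score, as percent of positive control median, at least 50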;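 also: strain carries kanamycin resistance gene driven by streptokinase promoter and grows in 40 µg/ml kanamycin; loss of luminescence reflects streptokinase promoter inhibition or plain growth inhibition; 0% = median of DMSO wells and 100% = positive control at its reference dose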
ATG4B inh = ATG4B (human) cysteine protease inhibition. ATG4B cleavage of LC3-PLA2, NBD-HPC fluorescence, 1 h. inhibition, % at 8.33 µM. actives 0.51% (n = 340,000). AID 504462; in the data active = inhibition above about 40%
Target sequence (Q9Y4P1 whole entry, looked up): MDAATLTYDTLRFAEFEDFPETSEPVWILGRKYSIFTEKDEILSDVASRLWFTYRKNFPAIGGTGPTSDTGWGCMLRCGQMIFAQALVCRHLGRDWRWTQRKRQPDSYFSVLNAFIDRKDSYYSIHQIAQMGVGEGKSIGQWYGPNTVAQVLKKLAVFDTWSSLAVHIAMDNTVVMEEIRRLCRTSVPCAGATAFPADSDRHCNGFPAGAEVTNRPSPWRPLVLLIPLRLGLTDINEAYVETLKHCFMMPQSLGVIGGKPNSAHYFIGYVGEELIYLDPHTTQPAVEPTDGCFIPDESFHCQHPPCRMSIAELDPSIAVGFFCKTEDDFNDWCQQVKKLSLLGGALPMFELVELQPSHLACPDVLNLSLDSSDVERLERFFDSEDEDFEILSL
tim23-1 inh = tim23-1 yeast growth inhibition; inhibition, % at 20 µM; S. cerevisiae tim23-1 growth, BacTiter-Glo luminescence, 24 h; AID 463212; actives 1.3% (n = 330,000);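 active = growth inhibition of the mutant yeast at or above 50%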;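 also: temperature-sensitive mutant grown at 25 °C; plate controls were DMSO-treated mutant yeast for no effect and medium wells lacking yeast for full effect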
tim10-1 inh = tim10-1 yeast growth inhibition | inhibition, % at 20 µM | S. cerevisiae tim10-1 ts strain growth, BacTiter-Glo, 24 h | actives 2.2% (n = 330,000);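 active = inhibition of at least 40%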;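 also: mutant grown at 25 °C; 0% = DMSO wells with yeast and 100% = wells holding no yeast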
Starred values were filed as active, the others as inactive; x = no result shown. Shown are actives, neighbours in structure and some others; about 4.7% of the full set was active somewhere.

SMILES | TIM10 inh | PfHsp90 set2 | SKKanGAS inh | ATG4B inh | tim23-1 inh | tim10-1 inh
O=C(NC(=S)Nc1ccc(N2CCOCC2)c(Cl)c1)c1cccs1 | 9 | -11 | 65* | 0 | 16 | 22
Cc1cc(C(=O)N/N=C/c2ccc([N+](=O)[O-])s2)n[nH]1 | 7 | 5 | 109* | 3 | 48 | -12
CCOC(=O)C1(Cc2cccc(OC)c2)CCN(Cc2ccccc2)CC1 | -3 | -4 | 1 | -6 | 15 | 18
COc1ccc(C(=O)NC(=S)NNC(=O)c2ccc(NC(=O)C(C)C)cc2)cc1 | 40 | -8 | 57* | -3 | 29 | 38
O=C(CSc1nnc(COc2ccccc2)n1Cc1ccco1)Nc1ccc2c(c1)OCCO2 | 9 | -20 | 4 | -3 | 7 | 15
Cc1cccc(/C=N\NC(=O)c2ccc(Cl)cc2)c1O | 2 | -1 | 93* | 4 | -3 | -8
CCS(=O)(=O)N1Cc2ccccc2CC1C(=O)Nc1nnc(SCc2ccc(C#N)cc2)s1 (stereo not given) | 6 | -4 | 60* | 4 | 13 | 24
O=C(O)CCCCCNC(=O)c1ccncc1 | 9 | x | -5 | -4 | -3 | 10
CCN1CCN(C(c2ccc(C(F)(F)F)cc2)c2ccc3cccnc3c2O)CC1 (stereo not given) | -54 | 121* | 100* | 2 | 49 | 28
Cc1ccc(S(=O)(=O)Nc2nc3ccccc3nc2Nc2cccc(S(=O)(=O)N3CCCC3)c2)cc1 | 12 | -3 | 66* | -9 | 17 | 8
Cc1onc(-c2ccccc2)c1C(=O)NC(C)c1ccc2c(c1)OCO2 (stereo not given) | 1 | -3 | -3 | 1 | 15 | 9
CCOc1ccc(S(=O)(=O)NCc2ccccn2)c(C)c1C | -2 | 93* | 0 | 4 | 16 | 12
O=C(Nc1nc(-c2ccccc2)cs1)Nc1ccc(F)cc1F | 22 | -6 | -5 | 3 | 18 | 32
CCCOc1cc(N(CC)CC)ccc1/C=C(/C#N)c1nc2ccc(C)cc2[nH]1 | 0 | -37 | 61* | -4 | 20 | 11
Cc1cccc(/C=N/NC(=O)Cc2ccc(Cl)cc2)c1O | 9 | 26 | 107* | -1 | 35 | -11
COc1ccccc1NC(c1cccnc1)c1ccc2cccnc2c1O (stereo not given) | -12 | 10 | 5 | -3 | 32 | 22
CN1CCN(c2nc3ccccc3nc2C(C#N)S(=O)(=O)c2ccccc2)CC1 (stereo not given) | 7 | x | 1 | -8 | 6 | 10
Cc1ccc(NC(=O)CN(C)C(=O)c2ccc3[nH]c4c(c3c2)CC(C)CC4)cc1 (stereo not given) | -14 | -21 | x | -21 | 12 | -3
CCCc1[nH]c(=O)c(C#N)c2c1COC(C)(C)C2 | -7 | -7 | 4 | 0 | -8 | 6
Cc1ccc(O)c(/C=N/NC(=O)Cc2ccc(Cl)cc2)c1 | 0 | 0 | 97* | 6 | 16 | -1
O=C(Nc1ccc(NC(=O)c2cccs2)cc1)c1ccc(Br)o1 | 6 | x | 4 | 5 | 42 | -20
Cc1c(C(=O)N2CCC(Cc3ccccc3)CC2)sc2ncnc(N3CCC(C)CC3)c12 | 20 | -70 | 56* | 4 | 34 | 34
COc1cccc(/C=C/c2ccc3cccc(O)c3n2)c1 | 15 | 103* | 98* | -2 | 22 | 17
Cc1ccc(-c2nn(-c3ccccc3)cc2/C=N/NC(=O)CSc2nnc(C)n2-c2ccccc2)cc1 | 11 | -11 | 54* | 7 | 17 | 11
O=C(NC(=S)Nc1ccccc1O)c1ccc(-c2ccc(Cl)cc2)o1 | -5 | -38 | 53* | -19 | 0 | 14
CSc1cccc(NC(=S)NC(=O)CCc2ccccc2)c1 | 18 | 10 | 60* | -2 | 45 | 23
NC(=O)N/N=C(/CCCCCC/C(=N\NC(N)=O)c1ccccc1)c1ccccc1 | -6 | x | 53* | -18 | -4 | -2
CN(CC(=O)Nc1cc(S(=O)(=O)N2CCCCCC2)ccc1Cl)Cc1ccc2c(c1)OCO2 | 18 | -6 | x | -47 | 28 | 18
